Screening results: PubChem, National Center for Advancing Translational Sciences (NCATS)
Most compounds without a hit are left out; they make up all but 3.2% or so of the library.
Tau fluor cs = Counterscreen qHTS for Inhibitors of Tau Fibril Formation, Fluorescence Polarization | Potency, µM (highest dose often 57.7 µM) | hit rate 0.93% among 280,000 | tau K18 P301L Alexa594 fluorescence, heparin fibrillization | AID 1463, 2008; further: nearly all actives have a fitted effect of over 55% in size
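Human tau K18 P301L (15 uM unlabeled, 0.24 uM Alexa 594-labeled) in 100 mM sodium acetate pH 7 with 20 uM heparin, 6 hr at 37 C. ThT 30 uM added, 1 hr ambient; Alexa 594 FP and total fluorescence read at 555/632 nm.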
Tau fibril ThT = qHTS for Inhibitors of Tau Fibril Formation, Thioflavin T Binding; Microtubule-associated protein tau (Homo sapiens), P10636; recombinant tau K18 P301L (four-repeat tau fragment), heparin-induced fibrillization, ThT fluorescence; Potency, µM (doses to about 57.4 µM), actives largely listed as inhibitors; hit rate 2.1% among 270,000; AID 1460, 2008; further: nearly all actives have a fitted effect of over 55% in size
Target sequence (P10636 561-689 P618L limits assumed): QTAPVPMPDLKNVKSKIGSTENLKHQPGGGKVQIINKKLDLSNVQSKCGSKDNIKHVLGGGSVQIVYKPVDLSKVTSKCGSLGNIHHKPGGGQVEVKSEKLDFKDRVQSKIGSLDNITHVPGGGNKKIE
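Heparin-induced fibrillization of the P301L-mutant K18 repeat-domain fragment of human tau was followed by ThT binding in quantitative high-throughput format.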
Tau FP inhib = qHTS for Inhibitors of Tau Fibril Formation, Fluorescence Polarization. Microtubule-associated protein tau (Homo sapiens), P10636. K18 P301L tau heparin fibrillization, Alexa594 FP, 6 h. Potency, µM (titrated, usually from 57.7 µM), actives largely listed as inhibitors. hit rate 0.39% among 280,000; further: nearly all actives have a fitted effect of over 55% in size
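Human tau K18 […] P301L fragment, 15 uM unlabeled plus 0.24 uM Alexa 594-labeled tau (final), with compound and 20 uM heparin in 100 mM sodium acetate pH 7; 6 hr at 37 C, then Alexa 594 FP read.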
KDM4E inh = qHTS Assay for Inhibitors of Human Jumonji Domain Containing 2E (JMJD2E); hit rate 1.6% among 230,000; Lysine-specific demethylase 4E (Homo sapiens), B2RXH2; Potency, µM (top dose mostly 57.1 µM), hits mostly inhibitors; JMJD2E catalytic domain, FDH-coupled NADH fluorescence (FDH is formaldehyde dehydrogenase); further: nearly all actives have a fitted effect of over 50% in size
Target sequence (B2RXH2 1-337 limits assumed): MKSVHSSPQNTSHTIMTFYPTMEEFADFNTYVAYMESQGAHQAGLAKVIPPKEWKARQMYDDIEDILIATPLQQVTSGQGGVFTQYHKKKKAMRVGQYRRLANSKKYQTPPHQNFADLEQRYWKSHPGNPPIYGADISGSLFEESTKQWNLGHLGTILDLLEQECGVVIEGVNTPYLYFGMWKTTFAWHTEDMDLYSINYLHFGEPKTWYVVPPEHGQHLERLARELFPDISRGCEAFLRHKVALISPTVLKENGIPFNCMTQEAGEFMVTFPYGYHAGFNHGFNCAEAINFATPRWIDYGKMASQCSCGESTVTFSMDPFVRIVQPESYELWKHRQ
LMNA splice mod = qHTS Assay for Modulators of Lamin A Splicing; Potency, µM (titrated, usually from 46.1 µM), actives largely listed as inhibitors; hit rate 0.01% among 200,000; HeLa LMNA splicing GFP/RFP minigene ratio, 48 h; AID 1487, 2009; active means well fitted inhibition curve with a large enough effect in the signal ratio, with a control signal flat, not every such curve was filed as active; inconclusive means small, poorly fitted or top-dose-only effect, or effect the other way, or a change in a side signal; the % refers to the signal ratio
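S3 HeLa stable clones carrying a lamin A-EGFP splicing minigene plus DsRed2 were seeded at 600 cells/well in Opti-MEM with 2% FBS, pin-dosed and incubated 48 h at 37°C. Acumen cytometry (488 nm) gave the GFP/RFP total-intensity ratio.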
CBFb RUNX1 block = qHTS Assay for Compounds Blocking the Interaction Between CBF-beta and RUNX1 for the Treatment of Acute Myeloid Leukemia | AlphaScreen CBFb-His/RUNX1-biotin binding, biochemical | Runt-related transcription factor 1 (Homo sapiens) + Core-binding factor subunit beta … | Potency, µM (titrated, usually from 59.8 µM), most hits filed as inhibitors | 230,000 tested, under 10 active | AID 1477, 2009
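AlphaScreen proximity signal reports loss of binding between His-tagged CBF-beta and biotin-labelled RUNX1, each at 30 nM. Proteins are pre-associated for 20 minutes, compounds added for 15 minutes, then beads for 90 minutes, all at ambient temperature.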
Hits are given with their value; [ ] = dose if it differs, or a comment. Unless noted, the call rests on the fitted dose curve; in most records, active means well fitted curve in the direction sought with a large enough effect; inconclusive means small, poorly fitted or top-dose-only effect, or another doubt; inactive means no such curve, though single readings can be large; an effect the other way counts as inactive or inconclusive.

Screening O=C(CNC(=O)c1ccccc1)NC1(C(=O)NC2CCCCC2)CCCCC1 returned Tau fluor cs inactive, Tau fibril ThT inactive, Tau FP inhib inactive, KDM4E inh inactive, LMNA splice mod inactive[9.22 µM] and CBFb RUNX1 block inactive.
CCOc1ccccc1CNc1ccc(O)cc1 was read as Tau fluor cs inconclusive, Tau fibril ThT 7.08µM, Tau FP inhib 8.91µM, KDM4E inh inactive and CBFb RUNX1 block inconclusive.
`CCOc1cc(CNc2ccc(O)cc2)ccc1OCc1ccc(Cl)cc1Cl` gave Tau fluor cs inconclusive, Tau fibril ThT 12.6µM, Tau FP inhib 22.4µM, KDM4E inh 4.47µM, LMNA splice mod inactive and CBFb RUNX1 block inactive.
For CCC(Cn1nnc2ccccc2c1=O)NC(=O)Nc1ccccc1OC (centres undefined) the results were Tau fluor cs inactive, Tau fibril ThT inactive and Tau FP inhib inactive.
For COc1ccc(C(NC(=O)C(C)C)c2ccc3cccnc3c2O)cc1 (centres undefined) the results were Tau fluor cs inactive, Tau FP inhib inactive, KDM4E inh 28µM and CBFb RUNX1 block inconclusive.
O=c1oc2cc(O)ccc2cc1-c1nc2c(s1)CCc1ccccc1-2 was read as Tau fluor cs 11µM[quencher], Tau fibril ThT inactive, Tau FP inhib inactive, KDM4E inh inconclusive, LMNA splice mod inconclusive and CBFb RUNX1 block inconclusive.
`CCN1C(=O)[C@H]2[C@H]3[C@H](O)[C@H](O)C/C(=N/OC)[C@@H]3CC[C@@H]2C1=O` gave Tau fluor cs inactive[11.6 µM], Tau fibril ThT inactive[11.5 µM], Tau FP inhib inconclusive and CBFb RUNX1 block inactive[13.1 µM].
Cc1ccccc1NC(=O)Cn1c(=O)n(Cc2ccc3c(c2)OCO3)c(=O)c2oc3ccccc3c21 was read as Tau fluor cs inactive, Tau fibril ThT inactive and Tau FP inhib inactive.
CCn1c(C)nc2cc(C(=O)N/N=C(\C)c3ccc(OC)cc3O)ccc21 was read as Tau fluor cs inactive, Tau fibril ThT inconclusive, Tau FP inhib inactive, KDM4E inh 12.6µM, LMNA splice mod inactive and CBFb RUNX1 block inactive.
C/C(=C\C(=S)Nc1ccccc1)Nc1ccc2ccccc2c1 was read as Tau fluor cs inconclusive, Tau fibril ThT 13µM, Tau FP inhib inconclusive, KDM4E inh inconclusive, LMNA splice mod inactive and CBFb RUNX1 block inactive.
COc1ccc(NC2=C(c3ccc(OC)cc3)C(=O)c3ccccc32)cc1 was read as Tau fluor cs inconclusive, Tau fibril ThT inconclusive, Tau FP inhib inconclusive, KDM4E inh inactive, LMNA splice mod inactive and CBFb RUNX1 block inactive.
`COc1ccc(CCNC(=O)Cn2c(=O)c3cccn3c3ccc(F)cc32)cc1OC` gave Tau fluor cs inactive, Tau fibril ThT inconclusive, Tau FP inhib inactive and LMNA splice mod inactive.
Screening CCOC(=O)c1c(-c2cccs2)csc1NC(=O)c1ccncc1 returned Tau fluor cs inactive, Tau fibril ThT inactive, Tau FP inhib inactive, KDM4E inh inactive, LMNA splice mod inactive and CBFb RUNX1 block inactive.
`O=c1cc(-c2cccc(O)c2O)oc2ccccc12` gave Tau fluor cs inconclusive, Tau fibril ThT 13µM, Tau FP inhib inactive, KDM4E inh 7.1µM and CBFb RUNX1 block inactive.
`Cn1c(=O)c2c(nc(NN=C3CCCC3)n2C)n(C)c1=O` gave Tau fluor cs 22.4µM[quencher], Tau fibril ThT 22.4µM, Tau FP inhib inconclusive, KDM4E inh inconclusive and CBFb RUNX1 block inactive.
Cc1cc(=O)[nH]c(SCC(=O)/C=C2\N(C)c3ccccc3C2(C)C)n1 was read as Tau fluor cs 25.1µM[fluorescent], Tau fibril ThT inconclusive, Tau FP inhib inconclusive, KDM4E inh inconclusive, LMNA splice mod inconclusive and CBFb RUNX1 block inactive.
`COc1cc(OC)c2c(-c3cccc(-c4ccc(O)cc4)c3)cc(=O)oc2c1` gave Tau fluor cs 22µM[quencher], Tau fibril ThT inconclusive, Tau FP inhib inconclusive and CBFb RUNX1 block inactive.
Screening O=C(/C=C/c1ccco1)NC(=S)Nc1ccc(N2CCCC2)cc1 returned Tau fluor cs inconclusive, Tau fibril ThT 3.55µM, Tau FP inhib inactive, KDM4E inh 11.2µM, LMNA splice mod inconclusive and CBFb RUNX1 block inconclusive.
